Assay results taken from PubChem BioAssay (Tox21).
Results filed as inconclusive are left out. Active and inactive are the calls of the source. Unless noted, calls follow the shape of the dose curve; as a rule, active = well fitted curve in the direction sought with a large enough effect in the repeat runs; inconclusive = weak or mixed curves; inactive = no such curve, though single readings can be large; an effect the other way counts as inactive or inconclusive.

What was measured:
[1] = qHTS assay for small molecules that induce genotoxicity in human embryonic kidney cells expressing luciferase-tagged ATAD5 - cell viability (AID 651634; calls by dose curve; also: nearly all actives have a fitted effect of over 25% in size)
Summary of the method: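 15.5 hr compound or vehicle exposure of HEK293T cells expressing luciferase-tagged ATAD5 at 37C; live-cell protease activity is read by fluorescence after 30 min of CellTiter-Fluor.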

[2] = qHTS assay for small molecule disruptors of the mitochondrial membrane potential - cell viability (AID 720634; calls by dose curve;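 also: human HepG2 liver cancer cells; series mostly up to about 83 µM; nearly all actives have a fitted effect of over 20% in size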)
Summary of the method: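 In this qHTS format, HepG2 cells plated overnight were pinned with compound, incubated 1 hr, and assayed for ATP luminescence with CellTiter-Glo after m-MPI dye addition.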

[3] = qHTS assay to test for compound auto fluorescence at 535 nm (green) in HepG2 cells (AID 720675)
[4] = qHTS assay to test for compound auto fluorescence at 535 nm (green) in HEK293 cells (AID 720680)
[5] = qHTS assay to test for compound auto fluorescence at 460 nm (blue) in HEK293 cell free culture (AID 720681)
Summary of the method: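 Compounds were added to cell-free DMEM with 10% FBS and fluorescence read directly. The blue channel used 405 nm excitation and 460 nm emission, with triamterene as the reference fluorophore.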

[6] = qHTS assay to test for compound auto fluorescence at 535 nm (green) in HEK293 cell free culture (AID 720682)
Summary of the method: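 Green-label autofluorescence (485 nm excitation, 535 nm emission) measured on compound added to cell-free culture medium (DMEM, 10% FBS). Output is expressed relative to fluorescein.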

[7] = qHTS assay to test for compound auto fluorescence at 590 nm (red) in HEK293 cell free culture (AID 720683)
Summary of the method: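 Cell-free wells of DMEM with 10% FBS received compound, and intrinsic fluorescence was read at excitation/emission 540/590 nm. Values expressed as equivalence to Rose Bengal sodium.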

[8] = qHTS assay to test for compound auto fluorescence at 590 nm (red) in HepG2 cell free culture (AID 720684)
Summary of the method: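 Auto fluorescence equivalency versus Rose Bengal sodium, red channel Ex/Em 540/590 nm; compounds in cell-free MEM/10% FBS; DMSO vehicle control.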

[9] = qHTS assay to test for compound auto fluorescence at 460 nm (blue) in HepG2 cell free culture (AID 720685)
Summary of the method: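 Cell-free plates of MEM plus 10% FBS received 23 nL compound or DMSO vehicle; blue-channel (405/460 nm) intensity scored against triamterene as reference fluorophore.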

[10] = qHTS assay to test for compound auto fluorescence at 535 nm (green) in HepG2 cell free culture (AID 720686)
[11] = qHTS assay to identify small molecule antagonists of the androgen receptor (AR) signaling pathway using the MDA cell line - cell viability counter screen (AID 743041; also: nearly all actives have a fitted effect of over 45% in size)
Summary of the method: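 Compound exposure lasted 16 h at 37C in MDA-kb2 AR-luc cells stimulated with R1881. Protease-based CellTiter-Fluor reagent was applied for the final 30 min and fluorescence measured.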

[12] = test system: thyroid hormone receptor (rat, GH3 cells); test: qHTS assay to identify small molecule agonists of the thyroid receptor (TR) signaling pathway (AID 743066; calls by dose curve)
[13] = qHTS assay to identify small molecule antagonists of the estrogen receptor alpha (ER-alpha) signaling pathway - cell viability counter screen (AID 743074; calls by dose curve;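 also: HEK293 cells carrying ER-alpha-UAS-bla reporter stimulated with 17beta-estradiol; nearly all actives have a fitted effect of over 45% in size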)
[14] = qHTS assay to identify small molecule antagonists of the estrogen receptor alpha (ER-alpha) signaling pathway using the BG1 cell line - cell viability counter screen (AID 743081);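 also: compound given together with 17beta-estradiol as the ER stimulus; series mostly up to about 70 µM; nearly all actives have a fitted effect of over 45% in size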
Aromatase (Homo sapiens) = Aromatase (Homo sapiens) (UniProt P11511); test: qHTS assay to identify aromatase inhibitors (AID 743083); also: series mostly up to about 70 µM; nearly all actives have a fitted effect of over 55% in size
[15] = qHTS assay to identify aromatase inhibitors - cell viability counter screen (AID 743084);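 also: cells stimulated with testosterone during compound exposure; nearly all actives have a fitted effect of over 55% in size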
[16] = target: Aryl hydrocarbon receptor (Homo sapiens) (UniProt P35869); test: qHTS assay to identify small molecule that activate the aryl hydrocarbon receptor (AhR) signaling pathway (AID 743085);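 also: HG2L7.5c1 human HepG2 liver cells with stably integrated DRE-driven firefly reporter; series mostly up to about 70 µM; nearly all actives have a fitted effect of over 15% in size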
Summary of the method: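 HepG2 cells stably carrying a 20-DRE firefly luciferase reporter (HG2L7.5c1) treated with compound for 24 hr at 37C. Luciferase read by ONE-Glo luminescence, with CellTiter-Fluor viability read first.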

[17] = qHTS assay to identify small molecule that activate the aryl hydrocarbon receptor (AhR) signaling pathway - cell viability counter screen (AID 743086);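 also: HepG2 liver cells carrying the AhR DRE luciferase reporter; series mostly up to about 70 µM; nearly all actives have a fitted effect of over 45% in size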
Summary of the method: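 HepG2-AhR-luc (HG2L7.5c1) cells, 4000/well, treated 24 h at 37 C with compound; viability measured as CellTiter-Fluor fluorescence after 30 min in the same wells as the luciferase read.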

[18] = qHTS assay to identify small molecule phospholipidosis (PLD) inducers (AID 1259344; active = well fitted curve in the direction sought with a large enough effect; an effect the other way counts as inactive or inconclusive)
Summary of the method: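 Image-based: LipidTOX Red pit count/intensity per well and per cell; HepG2, 24 h compound at 37 C, PFA fixation, Hoechst counterstain.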

[19] = target: Nuclear receptor subfamily 1 group I member 2 (Rattus norvegicus) (UniProt Q9R1A7); test: Rat pregnane X receptor (rPXR) activation by small molecules, qHTS assay (AID 1346983); conditions: rPXR luciferase reporter cells, One-Glo luminescence, 24 h; max activation: hits give high values; also: nearly all actives have a fitted effect of over 20% in size
Summary of the method: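 Cell-based rPXR activation assay: rPXR cells, 2,000 per well, rested 5hr at 37 C, then exposed to compounds in DMSO for 24 hr at 37 C. Luciferase activity read by One-Glo luminescence after 30 min at room temperature.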
% is scaled to controls: 0 for no effect and ±100 for the full control effect.

Aryl hydrocarbon receptor (Homo sapiens), sequence (P35869 whole entry, looked up): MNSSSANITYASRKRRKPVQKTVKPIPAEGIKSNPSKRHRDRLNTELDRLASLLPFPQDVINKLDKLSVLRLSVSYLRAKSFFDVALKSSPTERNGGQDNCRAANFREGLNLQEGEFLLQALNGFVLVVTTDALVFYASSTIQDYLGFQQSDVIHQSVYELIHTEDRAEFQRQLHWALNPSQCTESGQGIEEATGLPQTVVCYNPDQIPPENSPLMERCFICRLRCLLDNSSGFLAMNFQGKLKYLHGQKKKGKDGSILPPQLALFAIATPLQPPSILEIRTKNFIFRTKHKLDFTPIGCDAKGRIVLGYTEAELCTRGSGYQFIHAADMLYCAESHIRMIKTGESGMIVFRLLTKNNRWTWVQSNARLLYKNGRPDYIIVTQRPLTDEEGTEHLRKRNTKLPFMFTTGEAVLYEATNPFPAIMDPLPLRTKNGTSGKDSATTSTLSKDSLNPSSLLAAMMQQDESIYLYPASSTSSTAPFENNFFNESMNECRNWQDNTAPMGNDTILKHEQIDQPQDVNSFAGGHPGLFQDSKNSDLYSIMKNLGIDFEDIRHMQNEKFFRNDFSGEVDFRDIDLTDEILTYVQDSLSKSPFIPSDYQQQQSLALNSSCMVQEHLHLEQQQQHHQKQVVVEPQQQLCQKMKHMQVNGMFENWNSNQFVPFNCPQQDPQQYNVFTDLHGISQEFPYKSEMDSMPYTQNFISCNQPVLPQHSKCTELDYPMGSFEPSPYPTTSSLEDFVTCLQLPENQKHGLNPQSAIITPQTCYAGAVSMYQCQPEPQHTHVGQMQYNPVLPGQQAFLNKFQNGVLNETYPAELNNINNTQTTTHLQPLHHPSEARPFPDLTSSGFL
Nuclear receptor subfamily 1 group I member 2 (Rattus norvegicus), sequence (Q9R1A7 whole entry, looked up): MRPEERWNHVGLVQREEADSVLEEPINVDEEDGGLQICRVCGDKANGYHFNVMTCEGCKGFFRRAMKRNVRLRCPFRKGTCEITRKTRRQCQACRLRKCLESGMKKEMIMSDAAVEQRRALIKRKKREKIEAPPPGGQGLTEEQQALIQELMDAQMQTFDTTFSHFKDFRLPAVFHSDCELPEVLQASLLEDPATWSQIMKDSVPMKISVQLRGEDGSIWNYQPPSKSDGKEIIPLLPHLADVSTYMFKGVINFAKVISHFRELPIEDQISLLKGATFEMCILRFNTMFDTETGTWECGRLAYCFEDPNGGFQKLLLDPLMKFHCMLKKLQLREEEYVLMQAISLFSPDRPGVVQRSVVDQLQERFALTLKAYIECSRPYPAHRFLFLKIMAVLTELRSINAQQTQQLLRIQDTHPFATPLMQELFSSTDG
Aromatase (Homo sapiens), sequence (P11511 whole entry, looked up): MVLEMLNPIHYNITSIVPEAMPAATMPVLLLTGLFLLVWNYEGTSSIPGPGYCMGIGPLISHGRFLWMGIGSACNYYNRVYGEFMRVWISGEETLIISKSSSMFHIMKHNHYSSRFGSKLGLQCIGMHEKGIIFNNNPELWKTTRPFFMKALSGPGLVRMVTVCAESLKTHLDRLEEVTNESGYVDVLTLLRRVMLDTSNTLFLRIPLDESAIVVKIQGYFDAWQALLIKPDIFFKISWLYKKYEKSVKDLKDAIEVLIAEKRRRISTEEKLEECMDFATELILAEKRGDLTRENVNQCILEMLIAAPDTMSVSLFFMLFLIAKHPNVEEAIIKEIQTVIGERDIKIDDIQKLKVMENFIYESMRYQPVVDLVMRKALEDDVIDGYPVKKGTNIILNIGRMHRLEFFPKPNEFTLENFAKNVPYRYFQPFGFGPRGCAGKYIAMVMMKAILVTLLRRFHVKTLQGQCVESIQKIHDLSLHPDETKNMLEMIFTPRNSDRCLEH

CCC1C(C)=NN=C(c2ccc(OC)c(OC)c2)c2cc(OC)c(OC)cc21 (centres undefined)
inactive: Potency [1] | Potency [2] | Potency [3] | Potency [4] | Potency [5] | Potency [6] | outcome [7] | outcome [8] | Potency [9] | Potency [10] | Potency [11] | Potency [12] | Potency [13] | Potency [14] | Potency (Aromatase (Homo sapiens)) | Potency [15] | Potency [16] | Potency [17] | Potency [18] | max activation [19] -0.64%

COc1ccc2c3c1O[C@H]1C(=O)CC[C@H]4[C@@H](C2)N(C)CC[C@]314
inactive: Potency [1] | Potency [2] | Potency [3] | Potency [4] | Potency [5] | Potency [6] | outcome [7] | outcome [8] | Potency [9] | Potency [10] | Potency [11] | Potency [12] | Potency [14] | Potency (Aromatase (Homo sapiens)) | Potency [15] | Potency [16] | Potency [17] | Potency [18] | max activation [19] -2.81%

C[N+]1(C)[C@@H]2CC[C@H]1CC(OC(=O)c1c[nH]c3ccccc13)C2 (some centres undefined)
inactive: Potency [1] | Potency [2] | Potency [3] | Potency [4] | Potency [5] | Potency [6] | outcome [7] | outcome [8] | Potency [9] | Potency [10] | Potency [11] | Potency [12] | Potency [13] | Potency [14] | Potency (Aromatase (Homo sapiens)) | Potency [15] | Potency [16] | Potency [17] | Potency [18] | max activation [19] -3.92%

OC[C@@H](O)[C@H]1O[C@@H]2O[C@@H](C(Cl)(Cl)Cl)O[C@@H]2[C@H]1O
inactive: Potency [1] | Potency [2] | Potency [3] | Potency [4] | Potency [5] | Potency [6] | outcome [7] | outcome [8] | Potency [9] | Potency [10] | Potency [11] | Potency [12] | Potency [13] | Potency [14] | Potency (Aromatase (Homo sapiens)) | Potency [15] | Potency [16] | Potency [17] | Potency [18] | max activation [19] -2%

N#CC1(N2CCCCC2)CCCCC1
inactive: Potency [1] | Potency [2] | Potency [3] | Potency [4] | Potency [5] | Potency [6] | outcome [7] | outcome [8] | Potency [9] | Potency [10] | Potency [11] | Potency [12] | Potency [13] | Potency [14] | Potency (Aromatase (Homo sapiens)) | Potency [15] | Potency [16] | Potency [17] | Potency [18] | max activation [19] -1.32%
